The results in this text go back to PubChem BioAssay (NCATS).

Molecules are shown by their SMILES. Records with an inconclusive call do not appear. A number with no mark means an inactive call. Active and inactive are the calls of the source. Calls follow the shape of the dose curve; as a rule, active = well fitted cell-killing curve with a large enough effect; inconclusive = small, poorly fitted or top-dose-only effect; inactive = no such curve, though single readings can be large or run the other way.
% is scaled to controls: 0 for no effect and ±100 for the full control effect; potency is read from the fitted curve at half-maximal effect.

A short description of the assay: qHTS of pediatric cancer cell lines to identify multiple opportunities for drug repurposing: Primary screen for SK-N-SH cells (AID 1347098). Also: nearly all actives have a fitted effect of over 65% in size. To be noted: SK-N-SH viability, CellTiter-Glo luminescence, 48 h; series mostly up to 57 µM; activity change, negative = cytotoxic: at the top concentration. The text has this:
Drug repurposing or repositioning has been offered as a strategy for drug development in oncology programs. This approach has special potential for childhood cancers and other rare or orphan diseases, where the expected return on new drug development has been a disincentive to pharmaceuticals.
In this project we exploit the poly-pharmacology of drugs to discover new indications via phenotypic screening of a panel of 19 well-characterized cell lines derived from solid tumors seen in children and adolescents. The goal is to identify approved drugs with previously unrecognized anticancer properties that has the potential to reveal new mechanisms and biological processes involved in carcinogenesis or drug resistance. We employed a titration-based paradigm (quantitative high-throughput screening or qHTS), where all compounds were tested at multiple concentrations for their effect on cell viability. Concentration-response curves (CRCs) were derived directly from the primary screen, and both potency and efficacy values were used to identify compounds with robust bioactivity profiles. We screened the NIH Chemical Genomics Center (NCGC) Pharmaceutical Collection (NPC) and Mechanism Interrogation Plate (MIPE) small molecule collections of approved and investigational compounds against these cell lines; and measured metabolically active cells after 48 hours of compound treatment as a proxy for cell viability.
Assay Submitter: Nathalia J. Martinez, National Center for Advancing Translational Sciences, National Institutes of Health, Rockville, MD, USA; email: natalia.martinez@nih.gov
[1] Shen, M et al. Quantitative high-throughput phenotypic screening of pediatric cancer cell lines identifies multiple opportunities for drug repurposing. Oncotarget 2017 Dec 19;9(4):4758-4772. PMID 29435139.
The cells were obtained from University of North Carolina (UNC), Pediatric Preclinical Testing Program (PPT), and Coriell Institute (CI).
qHTS cell viability assay:
Cells were assayed in growth media at a density of 500-1,000 cells/well. Five microliters of cells were dispensed into 1,536-well, white, solid-bottom, TC-treated plates (Greiner Bio One) using a multidrop dispenser and incubated at 37 degrees C, 5% CO2, under a humidified atmosphere for 5 hours. Twenty-three nanoliters of compounds and controls (neutral control DMSO or positive control bortezomib at final concentration of 2.3 µM) were subsequently transferred by Kalypsys pintool. For primary screens, the MIPE collection was tested at 11-point dilutions (final concentrations range from 0.78 nM to 46 µM) and the NPC collection at 8-point dilutions (final concentrations range from 0.59 nM to 46 µM). Compounds tested in follow-up screens were assayed at 11-point dilutions. Cells were incubated for 48 hours, followed by addition of 3 µL of CellTiter-Glo (Promega). After a 15 min incubation at room temperature, samples were analyzed for luminescence intensity using a ViewLux High-throughput CCD imager equipped with clear filters.
A general note: Quantitative high-throughput screening tests each substance at several concentrations.
With `O=C(CCCCCCC(=O)Nc1ccc([C@H]2O[C@@H](CSc3nc(-c4ccccc4)c(-c4ccccc4)o3)C[C@@H](c3ccc(CO)cc3)O2)cc1)NO`, the Potency is 27.1 µM (active).
Regarding `c1cc(-c2cnn3cc(-c4ccc(OCCN5CCCCC5)cc4)cnc23)ccn1`, the Potency is 21.5 µM (active).
With `Nc1ncnc2c1c(-c1cccc(OCc3ccccc3)c1)cn2C1CC(CN2CCCC2)C1` (stereo not given), the Potency was 21.5 µM (active).
Consider `COc1ccc(F)c(F)c1C(=O)c1cnc(NC2CCN(S(C)(=O)=O)CC2)nc1N`, for which the Potency was 2.71 µM (active).
`C=CC(=O)N1CCC[C@@H](n2nc(-c3ccc(Oc4ccccc4)cc3)c3c(N)ncnc32)C1`: the Potency was 12.1 µM (active).
For the compound `Nc1cccc(-c2cc3c(Oc4cccc(O)c4)ncnc3[nH]2)c1`, the Potency was 3.04 µM (active).
For `Cc1ccc(S(=O)(=O)Nc2cc(Cl)ccc2C(=O)Nc2nc(-c3ccccc3)cs2)cc1`, the “activity change, negative = cytotoxic” value was 18.3%.
Regarding `CNC(=O)c1nn(C)c2c1C(C)(C)Cc1cnc(Nc3ccc(N4CCN(C)CC4)cc3)nc1-2`, the Potency is 1.71 µM (active).
Same read-out and setting: with `CCc1c2c(nc3ccc(O)cc13)-c1cc3c(c(=O)n1C2)COC(=O)[C@]3(O)CC` the figure was 0.152 µM (active); with `CC1(C)CC(=O)c2c(C(F)(F)F)nn(-c3ccc(C(N)=O)c(NC4CCC(OC(=O)CN)CC4)c3)c2C1` (stereo not given), 0.482 µM (active).
With `CC(C)c1noc(N2CCC(COc3ccc(-c4ccc(S(C)(=O)=O)cc4)nc3)CC2)n1`, the “activity change, negative = cytotoxic” value is 21.9%.
In the case of `CC[C@@]1(O)C(=O)OCc2c1cc1n(c2=O)Cc2cc3cc(O)ccc3nc2-1`, the Potency is 0.429 µM (active).
On to `Cc1cn(-c2cc(NC(=O)c3ccc(C)c(Nc4nccc(-c5cccnc5)n4)c3)cc(C(F)(F)F)c2)cn1`, for which the “activity change, negative = cytotoxic” value was 17.1%.
In the case of `C=CC(=O)Nc1cc2c(Nc3ccc(F)c(Cl)c3)ncnc2cc1C#CC(C)(C)N1CCN(C)CC1`, the Potency was 3.83 µM (active).
Regarding `COc1ccc(CC2c3cc(OC)c(OC)cc3CC[N+]2(C)CCC(=O)OCCCCCOC(=O)CC[N+]2(C)CCc3cc(OC)c(OC)cc3C2Cc2ccc(OC)c(OC)c2)cc1OC` (stereo not given), the activity change, negative = cytotoxic is -0.106% [at 11.4 µM].
Turning to `O=C(O)c1ccc2c(c1)nc(Nc1cccc(Cl)c1)c1ccncc12`, the Potency was 12.1 µM (active).
Still for that read-out and setting: as for `CNc1nccc(-c2cccnc2Oc2cc(C(=O)Nc3cccc(C(F)(F)F)c3)ccc2C)n1`, the figure is 9.61 µM (active); as for `CN1CCN(Cc2ccc(NC(=O)Nc3ccc(Oc4cc(NC(=O)C5CC5)ncn4)cc3)cc2C(F)(F)F)CC1`, 0.764 µM (active).
On the same count and under the same terms, with `COCCn1c2c([n+](Cc3cnccn3)c1C)C(=O)c1ccccc1C2=O` the figure was 0.482 µM (active).
Turning to `CN(C)Cc1c(C(=O)NCCOc2ccc(C(=O)NO)cc2)oc2ccccc12`, the Potency is 2.41 µM (active).
Take `OCc1ccc(-c2ccc(-c3ccc(CO)s3)o2)s1`: the Potency was 21.5 µM (active).
Turning to `Cc1ccc(CN2CCNCC2)cc1NC(=O)CNc1ccc(F)c(F)c1`, the Potency was 19.2 µM (active).
For the compound `CNC(=O)c1ccc(-c2cnc3ncc(Cc4ccc5ncccc5c4)n3n2)cc1F`, the “activity change, negative = cytotoxic” value was 2.08%.
Still for that read-out and setting: as for `CS(=O)(=O)c1ccc(-c2cnc(N)c(C(=O)Nc3ccccc3)n2)cc1`, the figure is 3.86%.
Regarding `CC(C)c1cc(C(=O)N2Cc3ccc(CN4CCN(C)CC4)cc3C2)c(O)cc1O`, the Potency is 0.482 µM (active).
As for `CCCNC(=O)Nc1ccc(Oc2ncnc3cc(OC)c(OC)cc23)cc1Cl`, the “activity change, negative = cytotoxic” value is 13.2%.
As to `Nc1cc(C(F)(F)F)c(-c2cc(N3CCOCC3)nc(N3CCOCC3)n2)cn1`, the Potency was 0.482 µM (active).
Turning to `CC(C)C[C@H](NC(=O)CNC(=O)c1cc(Cl)ccc1Cl)B(O)O`, the Potency was 0.383 µM (active).
With `O=C(Cc1ccc(-c2ccc(OCCN3CCOCC3)cc2)cn1)NCc1ccccc1`, the Potency was 6.81 µM (active).
The same measure, in the same setting: with `CC(C)[C@H](C(=O)Nc1ccc(C(=O)NO)cc1)c1ccccc1` the figure was 2.41 µM (active).
For the compound `C1Cc2[nH]nc(-c3nn[nH]n3)c2C1`, the “activity change, negative = cytotoxic” value was -5.37%.
As for `C[C@]1(CO)CN(c2cc(C(=O)Nc3ccc4c(c3)-c3c(c(C(N)=O)nn3-c3ccc(F)cc3)CC4)c(Cl)cn2)C[C@@]1(C)CO`, the Potency is 19.2 µM (active).
Take `c1ccc2c(CCNc3ccc(Nc4ccncc4)cc3)c[nH]c2c1`: the Potency was 19.2 µM (active).
Consider `c1nc2nc(Nc3ccc(N4CCOCC4)cc3)nc(NC3CCCCC3)c2[nH]1`, for which the Potency was 4.29 µM (active).
As to `CNC(=O)c1ccccc1Nc1nc(Nc2ccc(N3CCOCC3)cc2OC)ncc1Cl`, the Potency is 6.07 µM (active).
Still for that read-out and setting: with `O=C(Nc1cn[nH]c1-c1nc2ccc(CN3CCOCC3)cc2[nH]1)NC1CC1` the figure was 0.242 µM (active).
Take `O=c1c2ccccc2nc2n1CCc1c-2[nH]c2ccccc12`: the “activity change, negative = cytotoxic” value is 19.6%.
`O=C(NCCCNc1nc(Nc2cccc(NC(=O)N3CCCC3)c2)ncc1I)c1cccs1`: the Potency is 17.1 µM (active).
Regarding `COc1cc2c(cc1-c1c(C)noc1C)ncc1[nH]c(=O)n([C@H](C)c3ccccn3)c12`, the Potency is 21.5 µM (active).
With `O=C(Nc1cc(C(F)(F)F)cc(C(F)(F)F)c1)c1cc(Cl)ccc1O`, the Potency is 2.41 µM (active).
